Experimental data reported in PubChem BioAssay (Tox21).
Results filed as inconclusive are left out. The source made the active and inactive calls. Unless noted, calls come from the whole dose curve.

Tests used:
[1] = qHTS assay to identify small molecule antagonists of the sonic hedgehog signaling (Shh) pathway (AID 1259369); note: nearly all actives have a fitted effect of over 45% in size; note: potency is the fitted concentration of half-maximal effect
Summary of the method: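 NIH/3T3-derived Gli1-Luc reporter cells plated 4 h, dosed with compound, then stimulated with conditioned medium for 24 h at 37 C. Firefly luciferase luminescence read after 30 min with detection reagent at room temperature.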

[2] = biological target: Estrogen receptor beta (Homo sapiens) (UniProt Q92731); assay: qHTS assay to identify small molecule agonists of the estrogen receptor beta (ER-beta) signaling pathway (AID 1259377; active = well fitted activation curve with a large enough effect in the signal ratio in the repeat runs, not every such curve was filed as active; the % refers to the signal ratio)
Summary of the method: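 Ratiometric beta-lactamase FRET read-out came after 2 h substrate loading at room temperature. It followed 16 h compound treatment at 37C of GripTite HEK293T cells carrying a UAS-bla reporter, plated in 2% charcoal-stripped FBS medium.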

[3] = biological target: Estrogen receptor beta (Homo sapiens) (UniProt Q92731); assay: qHTS assay to identify small molecule antagonists of the estrogen receptor beta (ER-beta) signaling pathway (AID 1259378; active = well fitted inhibition curve with a large enough effect in the signal ratio in the repeat runs, not every such curve was filed as active; the % refers to the signal ratio; note: potency is the fitted concentration of half-maximal effect)
Summary of the method: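 Antagonist mode: compounds added to beta-lactamase reporter HEK293T ER-beta-UAS cells stimulated with E2 (1nM final), 16 hr at 37C. LiveBLAzer B/G FRET substrate, 2 hours room temperature, fluorescence read-out.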

[4] = qHTS assay to identify small molecule agonists of the androgen receptor (AR) signaling pathway in the presence of an antagonist - cell viability counter screen (AID 1259379; active = well fitted curve in the direction sought with a large enough effect in the repeat runs; an effect the other way counts as inactive or inconclusive; note: nearly all actives have a fitted effect of over 25% in size; note: potency is the fitted concentration of half-maximal effect)
Summary of the method: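 MDA-kb2 cells (MMTV-luciferase, AR/GR), 3,000/well, 5 h attachment, then 3.0 µM nilutamide (final) and compounds at 15 concentrations. Viability by CellTiter-Fluor fluorescence after 16 h at 37 °C, 0% CO2, in the reporter wells.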

[5] = qHTS assay to identify small molecule agonists of the estrogen receptor beta (ER-beta) signaling pathway - cell viability counter screen (AID 1259380; active = well fitted curve in the direction sought with a large enough effect in the repeat runs; an effect the other way counts as inactive or inconclusive; note: nearly all actives have a fitted effect of over 30% in size; note: potency is the fitted concentration of half-maximal effect)
Summary of the method: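 ER-beta-UAS-bla HEK293T cells in medium with 2% charcoal-stripped FBS, pre-incubated 6 hr, then treated 16 hr at 37C. Cytotoxicity read in the same wells by CellTiter-Glo luminescence after 30 min at room temperature.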

[6] = qHTS assay to identify small molecule antagonists of the estrogen receptor beta (ER-beta) signaling pathway - cell viability counter screen (AID 1259382; active = well fitted curve in the direction sought with a large enough effect in the repeat runs; an effect the other way counts as inactive or inconclusive; note: nearly all actives have a fitted effect of over 55% in size; note: potency is the fitted concentration of half-maximal effect)
Summary of the method: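 ER-beta-UAS-bla HEK293T cells in 2% charcoal-stripped FBS medium, treated with compound plus 1 nM 17-beta-estradiol for 16 h at 37C. Viability read by CellTiter-Glo luminescence after 30 min at room temperature in the same wells.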

[7] = biological target: Estrogen receptor (Homo sapiens) (UniProt P03372); assay: qHTS assay to identify small molecule agonists of the estrogen receptor alpha (ER-alpha) signaling pathway in the presence of an antagonist (AID 1259383); note: top concentration of the series differs between compounds; nearly all actives have a fitted effect of over 15% in size
Summary of the method: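 VM7Luc4E2 cells express endogenous full-length ER-alpha with an ERE-luciferase reporter and were hormone-deprived for 5 days. Compounds at 15 concentrations were added with 10.0nM ICI-182,780 for 22hr at 37C. Luminescence was read with ONE-Glo.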

[8] = qHTS assay to identify small molecule agonists or antagonists of the thyroid stimulating hormone receptor (TSHR) signaling pathway - wild type cell line counter screen (AID 1259384)
Summary of the method: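 Counter screen in untransfected Hek293: compounds (15-point titration, triplicate) plus phosphodiesterase inhibitor Ro20-1724 added after 18 h plating; 30 min RT. Intracellular cAMP via competitive d2/cryptate immunoassay, 1 h incubation.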

[9] = biological target: Thyrotropin receptor (Homo sapiens) (UniProt P16473); assay: qHTS assay to identify small molecule antagonists of the thyroid stimulating hormone receptor (TSHR) signaling pathway (AID 1259385); note: nearly all actives have a fitted effect of over 20% in size; note: potency is the fitted concentration of half-maximal effect
Summary of the method: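 Antagonist mode: compound-treated TSHR-expressing HEK293 cells were stimulated with 1.5 ng/mL TSH (final) in presence of Ro20-1724 for 30 min at RT. HTRF cAMP detection after 1 h; each compound tested at 15 concentrations, triplicate.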

[10] = qHTS assay to identify small molecule agonists of the estrogen receptor alpha (ER-alpha) signaling pathway in the presence of an antagonist - cell viability counter screen (AID 1259386; active = well fitted curve in the direction sought with a large enough effect in the repeat runs; an effect the other way counts as inactive or inconclusive;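 note: cells exposed to compounds for 22 h at 37 °C before the viability read; nearly all actives have a fitted effect of over 30% in size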; note: potency is the fitted concentration of half-maximal effect)
Summary of the method: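 Cell viability in VM7Luc4E2 cells (endogenous full-length ER-alpha) measured by CellTiter-Fluor fluorescence in the same wells as the luciferase screen. Cells pre-cultured 5 days in charcoal-stripped serum, then treated 22 h with compounds at 15 concentrations plus 10.0nM ICI-182,780.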

[11] = biological target: Progesterone receptor (Homo sapiens) (UniProt P06401); assay: qHTS assay to identify small molecule agonists of the progesterone receptor (PR) signaling pathway (AID 1346784); note: nearly all actives have a fitted effect of over 30% in size
Summary of the method: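 Agonist qHTS: compounds pinned onto 3,000 PR-UAS-bla HEK 293T cells per well in charcoal-stripped serum medium, 16hr at 37C, then beta-lactamase activity measured by LiveBLAzer FRET fluorescence after 2 hours at room temperature.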

[12] = biological target: Progesterone receptor (Homo sapiens) (UniProt P06401); assay: qHTS assay to identify small molecule antagonists of the progesterone receptor (PR) signaling pathway (AID 1346795; active = well fitted inhibition curve with a large enough effect in the signal ratio in the repeat runs, not every such curve was filed as active; the % refers to the signal ratio; note: potency is the fitted concentration of half-maximal effect)
Summary of the method: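 Antagonist mode with agonist R5020 at 1 nM final and 16 hr incubation at 37C. Reporter was beta-lactamase driven by UAS in HEK293T (PR-UAS-bla), 2% charcoal-stripped serum; signal from LiveBLAzer FRET substrate, 2 hr at room temperature.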

[13] = qHTS assay to identify small molecule antagonists of the progesterone receptor (PR) signaling pathway - cell viability counter screen (AID 1346798; active = well fitted curve in the direction sought with a large enough effect in the repeat runs; an effect the other way counts as inactive or inconclusive; note: nearly all actives have a fitted effect of over 50% in size; note: potency is the fitted concentration of half-maximal effect)
Summary of the method: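 Cytotoxicity read as CellTiter-Glo luminescence (30 min, room temperature) in the same wells as the beta-lactamase readout. HEK293T PR-UAS-bla cells in charcoal-stripped 2% FBS received compound and R5020, then 16 h at 37C, 5% CO2.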

[14] = qHTS assay to identify small molecule agonists of the progesterone receptor (PR) signaling pathway - cell viability counter screen (AID 1346799); note: nearly all actives have a fitted effect of over 45% in size; note: potency is the fitted concentration of half-maximal effect
Summary of the method: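 Cytotoxicity measured by CellTiter-Glo luminescence (30 min, RT) in the same wells as the PR beta-lactamase agonist read. Those HEK293T cells had 16 h compound treatment at 37 C in 2% charcoal-stripped FBS medium.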

[15] = qHTS assay to identify small molecule antagonists of the TGF-beta/Smad signaling pathway - cell viability counter screen (AID 1346824; active = well fitted curve in the direction sought with a large enough effect in the repeat runs; an effect the other way counts as inactive or inconclusive; note: nearly all actives have a fitted effect of over 50% in size)
Summary of the method: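 Cytotoxicity counter-screen run in the same wells as the beta-lactamase Smad reporter read: CellTiter-Glo luminescence after 30 min at room temperature. HEK 293T SBE-bla cells had 5 hr compound exposure at 37 C with TGF-beta1 (0.25 ng/mL stock).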

[16] = qHTS assay to identify small molecule agonists of the TGF-beta/Smad signaling pathway - cell viability counter screen (AID 1346829; active = well fitted curve in the direction sought with a large enough effect in the repeat runs; an effect the other way counts as inactive or inconclusive; note: top concentration of the series differs between compounds; nearly all actives have a fitted effect of over 45% in size)
Summary of the method: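 Same-well cytotoxicity: CellTiter-Glo added after the 2 hr room-temperature beta-lactamase substrate step, luminescence measured 30 min later; cells had 5 hr of compound at 37 C.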

[17] = qHTS assay to identify small molecule agonists of the TGF-beta/Smad signaling pathway (AID 1346859; active = well fitted activation curve with a large enough effect in the signal ratio in the repeat runs, not every such curve was filed as active; the % refers to the signal ratio; note: series mostly up to about 77 µM)
Summary of the method: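 Fluorescence (ex 405 nm; em 460 and 530 nm) was read 2 h after LiveBLAzer FRET substrate at RT. The preceding compound treatment of overnight-plated SBE-bla HEK293T cells lasted 5 h at 37 C.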

[18] = biological target: Thyrotropin-releasing hormone receptor (Homo sapiens) (UniProt P34981); assay: qHTS assay to identify small molecule antagonists of the thyrotropin-releasing hormone receptor (TRHR) signaling pathway (AID 1346877; active = well fitted inhibition curve with a large enough effect in the repeat runs, not every such curve was filed as active; note: series mostly up to about 51 µM)
Summary of the method: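 TRHR-expressing HEK293 cells loaded with calcium dye for 2 h at 37 C; compounds pre-incubated 5 min at room temperature before TRH challenge at 1 nM final. Intracellular calcium fluorescence read kinetically for 3 min; 15 concentrations in triplicate.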

[19] = biological target: Thyrotropin-releasing hormone receptor (Homo sapiens) (UniProt P34981); assay: qHTS assay to identify small molecule agonists of the thyrotropin-releasing hormone receptor (TRHR) signaling pathway (AID 1346891); note: series mostly up to about 58 µM
Summary of the method: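 Agonist-mode intracellular calcium readout: kinetic fluorescence over 3 min at 1 s intervals after compound addition to TRHR-HEK293 cells (18 h seeded, 2 h dye-loaded at 37 C). Fifteen concentrations, triplicates.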

[20] = biological target: Androgen receptor (Homo sapiens) (UniProt P10275); assay: qHTS assay to identify small molecule agonists of the androgen receptor (AR) signaling pathway in the presence of an antagonist (AID 1259381); note: nearly all actives have a fitted effect of over 15% in size
Summary of the method: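 MDA-kb2 cells carrying MMTV-luciferase (AR/GR responsive), 3,000 cells/well, co-treated with 3.0 uM nilutamide final. Compounds at 15 concentrations, 16 hr at 37C without CO2. Luciferase luminescence read after 30 min with ONE-Glo.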

Measured: Potency

Thyrotropin receptor (Homo sapiens), sequence (P16473 whole entry, looked up): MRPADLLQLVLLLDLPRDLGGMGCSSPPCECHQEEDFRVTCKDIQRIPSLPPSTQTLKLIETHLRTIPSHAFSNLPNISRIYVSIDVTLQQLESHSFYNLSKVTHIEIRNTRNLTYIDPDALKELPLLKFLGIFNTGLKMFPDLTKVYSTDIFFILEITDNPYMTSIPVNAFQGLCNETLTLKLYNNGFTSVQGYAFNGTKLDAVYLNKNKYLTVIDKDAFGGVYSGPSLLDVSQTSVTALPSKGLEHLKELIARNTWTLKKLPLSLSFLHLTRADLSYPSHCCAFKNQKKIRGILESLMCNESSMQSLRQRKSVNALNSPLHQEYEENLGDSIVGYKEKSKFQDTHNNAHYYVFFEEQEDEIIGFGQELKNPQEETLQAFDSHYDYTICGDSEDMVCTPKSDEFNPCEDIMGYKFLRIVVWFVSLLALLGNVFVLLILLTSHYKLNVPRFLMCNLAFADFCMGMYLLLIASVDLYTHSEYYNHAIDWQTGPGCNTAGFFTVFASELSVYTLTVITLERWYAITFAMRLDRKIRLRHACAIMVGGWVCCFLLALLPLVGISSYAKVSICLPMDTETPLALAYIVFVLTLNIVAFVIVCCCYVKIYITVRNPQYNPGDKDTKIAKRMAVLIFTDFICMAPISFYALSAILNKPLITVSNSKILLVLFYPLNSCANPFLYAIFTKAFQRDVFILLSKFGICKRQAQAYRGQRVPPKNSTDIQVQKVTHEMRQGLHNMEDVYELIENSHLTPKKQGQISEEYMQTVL
Androgen receptor (Homo sapiens), sequence (P10275 whole entry, looked up): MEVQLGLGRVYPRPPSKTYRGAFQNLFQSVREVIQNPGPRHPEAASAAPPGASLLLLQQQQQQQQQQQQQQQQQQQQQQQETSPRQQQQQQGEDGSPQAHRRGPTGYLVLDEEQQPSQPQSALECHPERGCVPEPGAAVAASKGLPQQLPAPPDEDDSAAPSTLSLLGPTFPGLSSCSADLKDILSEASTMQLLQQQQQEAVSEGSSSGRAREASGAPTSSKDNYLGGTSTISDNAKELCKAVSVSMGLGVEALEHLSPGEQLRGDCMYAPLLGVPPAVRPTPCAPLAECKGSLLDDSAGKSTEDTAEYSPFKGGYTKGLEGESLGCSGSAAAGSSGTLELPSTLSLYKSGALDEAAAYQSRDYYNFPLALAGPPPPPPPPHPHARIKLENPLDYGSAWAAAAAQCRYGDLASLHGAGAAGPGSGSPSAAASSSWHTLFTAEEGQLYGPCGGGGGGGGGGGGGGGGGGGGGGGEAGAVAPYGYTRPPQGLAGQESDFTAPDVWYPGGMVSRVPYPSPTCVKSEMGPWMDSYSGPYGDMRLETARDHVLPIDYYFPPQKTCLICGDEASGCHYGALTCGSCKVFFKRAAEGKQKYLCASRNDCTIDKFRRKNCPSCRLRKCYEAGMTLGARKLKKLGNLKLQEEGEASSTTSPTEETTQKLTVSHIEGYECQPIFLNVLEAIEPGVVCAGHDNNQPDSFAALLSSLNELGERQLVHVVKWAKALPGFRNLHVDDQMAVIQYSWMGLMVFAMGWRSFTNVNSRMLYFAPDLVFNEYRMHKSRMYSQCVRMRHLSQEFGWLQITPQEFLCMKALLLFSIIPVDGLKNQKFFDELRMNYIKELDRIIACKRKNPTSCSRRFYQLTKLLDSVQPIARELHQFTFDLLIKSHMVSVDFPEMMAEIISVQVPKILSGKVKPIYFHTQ
Progesterone receptor (Homo sapiens), sequence (P06401 whole entry, looked up): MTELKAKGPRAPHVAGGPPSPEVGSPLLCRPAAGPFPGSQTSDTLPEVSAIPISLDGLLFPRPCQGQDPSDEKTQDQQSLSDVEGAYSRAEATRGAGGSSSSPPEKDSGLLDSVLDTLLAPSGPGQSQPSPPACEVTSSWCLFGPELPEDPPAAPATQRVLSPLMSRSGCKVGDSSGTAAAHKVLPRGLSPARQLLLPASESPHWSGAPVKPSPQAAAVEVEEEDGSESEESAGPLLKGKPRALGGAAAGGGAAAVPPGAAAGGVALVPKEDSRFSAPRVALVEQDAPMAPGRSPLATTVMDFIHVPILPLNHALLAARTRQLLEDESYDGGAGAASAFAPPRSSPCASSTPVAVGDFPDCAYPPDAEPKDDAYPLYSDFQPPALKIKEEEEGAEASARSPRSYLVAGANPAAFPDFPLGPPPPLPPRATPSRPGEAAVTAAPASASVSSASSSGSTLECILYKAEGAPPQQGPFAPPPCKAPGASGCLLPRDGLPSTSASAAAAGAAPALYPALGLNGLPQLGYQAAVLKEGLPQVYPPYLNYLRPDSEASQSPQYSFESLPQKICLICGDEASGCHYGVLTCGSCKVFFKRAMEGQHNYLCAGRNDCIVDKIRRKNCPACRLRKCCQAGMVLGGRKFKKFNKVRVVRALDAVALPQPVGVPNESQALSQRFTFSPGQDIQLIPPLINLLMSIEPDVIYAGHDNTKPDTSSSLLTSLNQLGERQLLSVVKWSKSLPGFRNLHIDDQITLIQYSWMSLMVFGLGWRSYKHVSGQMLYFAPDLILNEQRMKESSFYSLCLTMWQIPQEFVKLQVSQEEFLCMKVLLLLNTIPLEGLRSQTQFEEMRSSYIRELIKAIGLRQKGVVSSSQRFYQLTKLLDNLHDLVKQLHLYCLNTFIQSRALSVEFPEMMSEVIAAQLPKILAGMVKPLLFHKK
Thyrotropin-releasing hormone receptor (Homo sapiens), sequence (P34981 whole entry, looked up): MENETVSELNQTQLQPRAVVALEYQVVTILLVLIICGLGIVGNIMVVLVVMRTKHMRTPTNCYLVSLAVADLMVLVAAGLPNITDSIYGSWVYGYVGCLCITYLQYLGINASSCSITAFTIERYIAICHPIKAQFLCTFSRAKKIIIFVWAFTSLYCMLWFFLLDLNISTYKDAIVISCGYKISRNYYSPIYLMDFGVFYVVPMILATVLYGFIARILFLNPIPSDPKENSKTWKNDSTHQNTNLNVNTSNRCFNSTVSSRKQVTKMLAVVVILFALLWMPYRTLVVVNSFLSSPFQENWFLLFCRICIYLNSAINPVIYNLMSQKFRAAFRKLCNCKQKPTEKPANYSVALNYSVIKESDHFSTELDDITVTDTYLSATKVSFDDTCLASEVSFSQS
Estrogen receptor (Homo sapiens), sequence (P03372 whole entry, looked up): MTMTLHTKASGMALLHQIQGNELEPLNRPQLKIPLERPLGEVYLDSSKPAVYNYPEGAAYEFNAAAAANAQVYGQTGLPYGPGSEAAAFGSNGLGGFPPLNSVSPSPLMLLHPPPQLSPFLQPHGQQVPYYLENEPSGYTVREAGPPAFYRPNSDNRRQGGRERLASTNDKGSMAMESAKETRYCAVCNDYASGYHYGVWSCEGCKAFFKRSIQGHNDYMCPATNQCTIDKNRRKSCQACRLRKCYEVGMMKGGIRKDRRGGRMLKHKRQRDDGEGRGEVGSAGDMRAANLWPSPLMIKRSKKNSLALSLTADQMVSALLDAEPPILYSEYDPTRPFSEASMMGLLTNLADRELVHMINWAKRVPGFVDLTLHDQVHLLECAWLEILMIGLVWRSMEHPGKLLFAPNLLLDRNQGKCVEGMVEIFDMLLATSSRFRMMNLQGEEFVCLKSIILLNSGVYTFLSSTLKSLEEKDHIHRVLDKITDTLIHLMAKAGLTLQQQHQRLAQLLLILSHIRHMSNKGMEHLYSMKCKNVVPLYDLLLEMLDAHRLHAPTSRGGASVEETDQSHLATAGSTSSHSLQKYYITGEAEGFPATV
Estrogen receptor beta (Homo sapiens), sequence (Q92731 whole entry, looked up): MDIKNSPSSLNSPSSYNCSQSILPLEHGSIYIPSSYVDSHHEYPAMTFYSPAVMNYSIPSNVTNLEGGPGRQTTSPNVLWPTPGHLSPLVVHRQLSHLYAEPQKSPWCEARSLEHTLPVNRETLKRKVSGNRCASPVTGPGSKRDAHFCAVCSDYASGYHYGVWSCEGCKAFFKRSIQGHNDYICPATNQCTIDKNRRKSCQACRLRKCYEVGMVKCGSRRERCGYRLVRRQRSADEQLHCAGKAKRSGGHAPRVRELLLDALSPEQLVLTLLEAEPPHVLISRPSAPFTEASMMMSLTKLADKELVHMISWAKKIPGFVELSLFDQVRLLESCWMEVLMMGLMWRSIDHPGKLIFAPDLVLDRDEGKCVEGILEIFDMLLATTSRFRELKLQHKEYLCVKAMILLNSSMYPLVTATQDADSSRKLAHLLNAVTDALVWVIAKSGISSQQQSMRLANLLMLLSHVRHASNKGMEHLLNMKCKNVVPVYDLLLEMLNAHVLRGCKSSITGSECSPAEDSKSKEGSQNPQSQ

CSc1cnc(C)cn1
not listed: [20]
inactive: all other assays above

C=C(C)C(=O)OCC[N+](C)(C)C
not listed: [5] | [7] | [9] | [11] | [12] | [13] | [18] | [19]
inactive: all other assays above

Cc1cccc(N(C)C(=S)Oc2ccc3c(c2)C2CCC3C2)c1 (stereo not drawn)
active: [12] 15 µM
not listed: [9] | [13] | [14] | [18] | [20]
inactive: all other assays above

Nc1cc(C(F)(F)F)ccc1S
active: [1] 13.3 µM | [5] 21.1 µM | [13] 13.3 µM
not listed: [3] | [6] | [8] | [9] | [12] | [14]
inactive: all other assays above

O=c1cccccc1O
active: [1] 24.8 µM
not listed: [5] | [6] | [14] | [15] | [18] | [20]
inactive: all other assays above

O=C(O)c1ccc(Cl)c(Cl)c1
not listed: [3] | [18] | [19]
inactive: all other assays above

CC(=O)OCC(C)OC(C)=O (stereo not drawn)
active: [1] 68.6 µM
not listed: [5] | [11] | [12] | [18] | [20]
inactive: all other assays above

Cc1cc(O)c(Cl)c(C)c1Cl
not listed: [5] | [13] | [18]
inactive: all other assays above

CCCCCCCCCCCCCCCS(=O)(=O)Oc1ccccc1
not listed: [3] | [14] | [20]
inactive: all other assays above

O=S1(=O)CC(Cl)(Cl)C(Cl)(Cl)C1
inactive: [2] | [20] | [7] | [8] | [18] | [19]
active: [1] 0.344 µM | [4] 21.7 µM | [5] 9.69 µM | [6] 9.69 µM | [9] 48.6 µM | [10] 27.3 µM | [12] 6.86 µM | [13] 13.7 µM | [14] 12.2 µM

CCCCCOc1ccccc1/C(=C\SC)n1ccnc1
active: [5] 23.7 µM | [6] 29.8 µM | [12] 3.76 µM | [13] 5.31 µM
not listed: [3] | [11] | [14]
inactive: all other assays above

C[C@]12CCC(=O)C=C1CC[C@@H]1[C@@H]2[C@@H](O)C[C@@]2(C)[C@H]1CC[C@]2(O)C(=O)COC(=O)CCC(=O)O
not listed: [11] | [12] | [14] | [15] | [20]
inactive: all other assays above

Cn1cc(C(=O)[C@@H]2CCc3nc[nH]c3C2)c2ccccc21
active: [1] 15 µM | [13] 23.7 µM
not listed: [5] | [12] | [14] | [20]
inactive: all other assays above

Cc1[nH]cnc1C[C@H]1CCc2c(C)c3ccccc3n2C1=O
active: [1] 18.9 µM | [3] 29.9 µM | [5] 4.74 µM | [12] 37.6 µM
inactive: [2] | [8] | [16] | [17] | [18] | [19]

CN(C)C(=O)C1(N2CCCCC2)CCN(CC[C@@]2(c3ccc(Cl)c(Cl)c3)CN(C(=O)c3ccccc3)CCO2)CC1
inactive: [2] | [20] | [7] | [8] | [17] | [19]
active: [1] 18.1 µM | [3] 16.1 µM | [4] 57.1 µM | [5] 36 µM | [6] 28.6 µM | [9] 64.1 µM | [10] 57.1 µM | [12] 50.9 µM | [14] 20.3 µM
